Drawing on PubChem BioAssay AID618 (Sanford-Burnham Center for Chemical Genomics, 2007), this text covers outcome for 74 compounds.

In all, about 87,000 compounds went through this assay and about 540 (0.62%) were called active. Where a call stands in place of a potency, no number is given. The rule behind the calls is not given here. Only a selection was taken, and actives are over-represented in it overall. Potency and affinity values are given separately.

The test can be described thus: MT1-MMP gene expression reporter suppression – cell-based, luciferase reporter, luminescence (AID 618).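 Note: actives suppress MT1-MMP promoter-driven transcription so potencies describe inhibitors.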 The following applies: MT1-MMP promoter luciferase reporter cells.
On to `COC(=O)c1ccc(Oc2nc(C)cc(Oc3ccccc3)n2)cc1`, for which the call was inactive. Under `CC1=CC(C)(C)N2C(=O)C3(C(C#N)=C(N)Oc4cc(O)ccc43)c3c(C)c(C)cc1c32` (centres undefined) stands “inactive”; under `CCOc1ccc(OCc2ccc(C(=O)NCc3cccnc3)o2)cc1`, “inactive”. As for `COc1ccccc1N1CCN(C(=O)C2c3ccccc3Oc3ccccc32)CC1`, the compound was classed as active. As for `CC(=O)Nc1ccc(N/C=C/C(=O)c2ccco2)cc1`, the call was inactive. Take `O=C(Nc1cccc(-c2cnc3ccccc3n2)c1)c1ccco1`: the result was inactive. Regarding `c1ccc(-c2noc(-c3cccc4ccccc34)n2)cc1`, the compound was called inactive. In the case of `O=[N+]([O-])/C(C(Cl)=C(Cl)Cl)=C(\Nc1ccc(F)cc1)n1cncn1`, the compound was called inactive. With `COC(=O)CSc1nc(-c2ccc(F)cc2)cc(C(F)(F)F)n1`, the compound was called inactive.

`COc1ccc(C(=O)Nn2c(SCC(=O)c3ccc(Cl)cc3)nc3ccccc3c2=O)cc1`: the outcome was inactive. In the case of `O=C1c2ccccc2C(=O)C1c1ccncc1`, the outcome was inactive. Turning to `Cc1ccc(NC(=O)c2ccccc2)s1`, the outcome was active. Under `Cc1cc(C)n(C(=O)c2nn(C)c(C)c2[N+](=O)[O-])n1` stands “inactive”; under `C/C=C/COC(=O)c1[nH]c2c(c1C)C(=O)CC(c1ccco1)C2` (centres undefined), “active”; under `COc1cc(C2C(C#N)=C(N)Oc3cc(N(C)C)ccc32)cc2c1OCO2` (centres undefined), “active”. Regarding `O=C(CSc1ncnc2ccccc12)N1CCN(c2ccccc2)CC1`, the outcome was inactive. Consider `CCOC(=O)Cc1csc(SCC(=O)Nc2sc3c(c2C(N)=O)CCC3)n1`, for which the result was inactive. For the compound `CCSC1=C(C#N)C(c2ccc(C)s2)CC(=O)N1` (centres undefined), the result was inactive.

On to `CC(=O)Nc1ccc(S(=O)(=O)N2CCC(c3nc4ccc(C)cc4[nH]3)CC2)cc1`, for which the compound was called inactive. In the case of `CCOC(=O)CCc1c(C)n(CC)c2cc(-c3ccccc3OC)nn2c1=O`, the call was inactive. With `CCOc1ccccc1C(=O)N1CCN(c2cccc(Cl)c2)CC1` the entry was “active”; with `Fc1ccc(Cn2c(-c3cscn3)nc3ccccc32)c(Cl)c1`, “inactive”. Consider `Cc1nc2ccc(N)cc2s1`, for which the call was inactive. With `CCCN1Cc2cccc(C(=O)NCc3ccc4c(c3)OCO4)c2C1=O` the entry was “inactive”. With `Cn1cccc1Cc1nnc(SCC(=O)N2CCc3ccccc32)n1-c1ccc(F)cc1`, the result was inactive. As to `CN(C)CC(C(=O)c1ccccc1)c1ccccc1` (centres undefined), the compound was called active. In the case of `COCC(C)Nc1ncnc2c1cnn2-c1ccc(Cl)cc1` (centres undefined), the compound was classed as inactive. As for `COc1ccccc1C(=O)N1CCN(c2cccc(C(F)(F)F)c2)CC1`, the outcome was active. In the case of `CC(C)NC(=O)c1ccccc1NC(=O)c1ccccc1N(C)S(C)(=O)=O`, the result was inactive. Regarding `CCn1ncc(Br)c1C(=O)Nc1ccc(C(=O)OC(C)C)cc1`, the compound was classed as inactive. Consider `Cc1ccc(SCc2nc(-c3ccccn3)no2)cc1`, for which the outcome was inactive. As to `c1ccc(C2CC(c3ccccc3)n3ncnc3N2)cc1` (centres undefined), the compound was classed as inactive. In the case of `COCCCNC(=O)c1cccc(C(=O)NCCCOC)c1`, the compound was called inactive. For the compound `CCCCc1ccc(Nc2nc(CCC)cc(=O)[nH]2)cc1`, the outcome was inactive.

In the case of `CCn1c(C)nc2cc(-c3nc4n(n3)Cc3ccccc3-4)ccc21`, the call was active. Regarding `CC(=O)NCCSCCNC(C)=O`, the compound was called inactive. For the compound `CCOc1ccccc1NC(=O)Cn1nnc(C(=O)NCc2ccco2)c1N`, the compound was classed as inactive. As for `CC(C)OC(=O)CSc1nnc(-c2cccnc2)n1Cc1ccccc1`, the result was inactive.

In the case of `Cc1ccc2nc(N/N=C\c3ccc([N+](=O)[O-])o3)nc(-c3ccccc3)c2c1`, the compound was classed as inactive. Consider `c1nc(N2CCOCC2)c2[nH]cnc2n1`, for which the compound was classed as inactive. On to `O=C1C(=O)c2ccc(-c3ccccc3)cc2-c2ccccc21`, for which the compound was classed as inactive.

As for `COc1ccc(S(=O)(=O)N2C3CCC2CC(NC(=O)NC2CCCCC2)C3)cc1` (centres undefined), the outcome was inactive.

On to `O=S(=O)(N1CCOCC1)n1nnc2ccccc21`, for which the call was inactive. As to `O=C(N/N=C/C=C/c1ccccc1)c1ccccc1Br`, the compound was classed as inactive. In the case of `COc1ccc(NC(=O)C2C(=O)N(C)C3(C)CC2c2ccccc2O3)cc1` (centres undefined), the compound was classed as inactive.

With `COc1ccc(C2=Nc3cc(C)ccc3OC2)cc1`, the outcome was inactive. With `CS(=O)(=O)N(CC(=O)NCCSC1CCCCC1)c1ccc2c(c1)OCO2` the entry was “inactive”; with `c1ccc2sc(N3CCOCC3)nc2c1`, “inactive”. With `CCNC1=C(Cl)C(=O)c2ccccc2C1=O` the entry was “inactive”; with `CCOC(=O)c1sc2nc(C)cc(C)c2c1N`, “inactive”. In the case of `COc1ccc(Cl)cc1S(=O)(=O)N1CCN(C(=O)c2cc(OC)c(OC)c(OC)c2)CC1`, the outcome was inactive. For the compound `Cc1ccc(S(=O)(=O)N2CC3(C)CN(S(=O)(=O)c4ccc(C)cc4)CC(C)(C2)C3)cc1`, the compound was called inactive.

`COc1ccccc1NC(=O)c1ccc(N)cc1`: the call was inactive. Under `CCOC(=O)CS(=O)(=O)c1nc(-c2ccc(F)cc2)cc(C(F)(F)F)n1` stands “active”. `CC1CCc2nc(NC(=O)Cc3cccs3)sc2C1` (centres undefined): the compound was called inactive.

In the case of `O=C(C1CCCN(Cc2ccccc2)C1)N1CCc2ccccc2C1` (centres undefined), the call was inactive. With `c1ccc(SCc2nc(-c3ccccn3)no2)cc1` the entry was “inactive”; with `Oc1c(C(Nc2nc3ccccc3s2)c2ccco2)ccc2cccnc12` (centres undefined), “inactive”; with `COc1cccc(NC(=O)CSc2nnc(-c3ccoc3C)n2CC2CCCO2)c1` (centres undefined), “inactive”. Under `O=S(=O)(Nc1ccc(-c2nc3cccnc3s2)cc1)c1cccs1` stands “inactive”; under `CCOC(=O)C1CCCCN1C(=O)CCc1c(C)nc2ncnn2c1C` (centres undefined), “inactive”. Turning to `COc1ccccc1/C=N/n1c(C)nnc1-n1nc(C)cc1C`, the call was inactive. Take `CC(=O)c1ccc(-c2nc3ccccc3n2C)o1`: the result was inactive. As for `COCCN(CC(=O)NCc1ccccc1)C(=O)CCC(=O)Nc1nccs1`, the outcome was inactive.

Take `COCCCNC(=O)CCc1nc2cccnc2n1Cc1ccccc1`: the compound was called inactive. `CCCOC(=O)c1ccc(Oc2c(-c3ccc(OC)cc3O)n[nH]c2C)cc1`: the compound was called inactive. Take `Cc1nc2c(ccc3nc(NC(=O)c4ccc(S(=O)(=O)N(C)C)cc4)sc32)s1`: the compound was classed as inactive.

For the compound `Cc1c(C(=O)OC2CCCC2)[nH]c2c1C(=O)CC(c1ccco1)C2` (centres undefined), the compound was classed as active. Consider `O=C1CC(c2c[nH]c3ccccc23)C(=O)N1` (centres undefined), for which the compound was called inactive. Under `CCN=c1scc(C)n1/N=C/c1ccsc1` stands “inactive”; under `Cc1ccc(Cn2c(Sc3nnc(C)s3)nc3c2c(=O)[nH]c(=O)n3C)cc1`, “inactive”. With `CCc1cn([C@H]2C[C@H](O)[C@@H](CO)O2)c(=O)[nH]c1=O` the entry was “inactive”. `COC(=O)C1CCN(C(=O)c2ccc(NC(C)=O)cc2)CC1`: the call was inactive. Under `CN1CCN(Cc2cc(COCc3ccccc3)c3cccnc3c2O)CC1` stands “inactive”.
